JMJD2A Tudor – qHTS Assay for Inhibitors of JMJD2A-Tudor Domain | Potency, µM (top dose mostly 114 µM), without a hit: top-dose activity change, negative = inhibition, usual class: inhibitors | AlphaScreen JMJD2A-Tudor / H3K4me3 peptide binding | 4.4% of 390,000 active | Lysine-specific demethylase 4A (Homo sapiens), O75164; further: on the % scale 0 is the no-effect control and ±100 the full control effect; nearly all actives have a fitted effect of over 50% in size
G9a block – qHTS Assay for Inhibitors of Histone Lysine Methyltransferase G9a; Histone-lysine N-methyltransferase EHMT2 (Homo sapiens), Q96KQ7; G9a H3K9 monomethylation, AlphaScreen, 2 h; Potency, µM (highest dose often 102 µM), without a hit: at the highest dose activity, negative = inhibition, most hits filed as inhibitors; 8.8% of 350,000 active; AID 504332, 2011; further: on the % scale 0 is the no-effect control and ±100 the full control effect; nearly all actives have a fitted effect of over 75% in size
Target sequence (Q96KQ7 913-1193 limits assumed): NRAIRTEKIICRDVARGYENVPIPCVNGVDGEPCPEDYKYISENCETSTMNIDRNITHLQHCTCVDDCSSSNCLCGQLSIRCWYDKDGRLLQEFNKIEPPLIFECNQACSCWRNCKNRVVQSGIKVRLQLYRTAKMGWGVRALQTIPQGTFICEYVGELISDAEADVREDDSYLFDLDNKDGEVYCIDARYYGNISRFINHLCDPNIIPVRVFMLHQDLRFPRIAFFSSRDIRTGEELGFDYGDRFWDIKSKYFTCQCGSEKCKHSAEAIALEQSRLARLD
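AlphaScreen read-out: biotin-H3K9 peptide (500 nM) methylation by 20 nM enzyme with 20 uM SAM, 2 h at room temperature after 15 min compound preincubation; anti-monomethyl H3K9 antibody plus donor/acceptor beads, 10 min dark.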
Sfp inh – qHTS Assay for Inhibitors of Bacillus subtilis Sfp phosphopantetheinyl transferase (PPTase); 4'-phosphopantetheinyl transferase ffp (Bacillus subtilis), Q9F4F7; Biochemical Sfp PPTase activity, qHTS; Potency, µM, for inactives: largest response in the series, negative = inhibition, most hits filed as inhibitors; 3.5% of 310,000 active;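 further: the enzyme is Sfp with the accession as filed and its product quenches rhodamine fluorescence; 0% = enzyme reaction without inhibitor and -100% = no enzyme wells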
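Fluorescence-quenching assay with 15 nM Sfp, 5 uM rhodamine-CoA and 12.5 uM BHQ-2-labelled ybbR peptide in pH 7.6 Hepes/MgCl2 buffer. Enzyme was pre-incubated with compound for 15 min at room temperature. Rate was taken from the 30-min fluorescence change (525/598 nm).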
BAZ2B inh – qHTS Assay for Inhibitors of BAZ2B; Potency, µM (series often up to 114 µM), for the others: top-dose activity change, negative = inhibition, hits mostly inhibitors; 4.4% of 360,000 active; AlphaScreen BAZ2B-H3K14Ac peptide displacement; further: on the % scale 0 is the no-effect control and ±100 the full control effect; nearly all actives have a fitted effect of over 60% in size
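BAZ2B 50 nM plus b-H3(5-23)K14Ac 50 nM, PBS pH 7.4/0.01% Tween-20, 30 min RT; compound added (max 110 uM), 30 min RT; streptavidin donor/Ni-chelate acceptor beads 10 ug/mL final, 20 min dark; AlphaScreen read.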
HP1b binding inh – HTS for Inhibitors of HP1-beta Chromodomain Interactions with Methylated Histone Tails; Potency, µM (highest dose often 114 µM), for the others: at the highest dose activity change, negative = inhibition, usual class: inhibitors; Chromobox protein homolog 1 (Homo sapiens), P83916; AlphaScreen HP1-beta / biotin-H3K9me3 peptide binding; AID 540317, 2011; 0.56% of 390,000 active; further: nearly all actives have a fitted effect of over 70% in size
Target sequence (P83916 whole entry, looked up): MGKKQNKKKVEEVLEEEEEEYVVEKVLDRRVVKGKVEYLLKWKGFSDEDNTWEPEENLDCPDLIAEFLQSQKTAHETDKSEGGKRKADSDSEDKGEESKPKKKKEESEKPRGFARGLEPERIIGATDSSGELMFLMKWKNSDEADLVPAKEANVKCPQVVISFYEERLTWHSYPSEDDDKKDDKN
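AlphaScreen: HP1-beta (50 nM) preformed 30 min with biotin-H3(1-18)K9me3 peptide (50 nM) in PBS pH 7.4, 0.01% Tween-20. Compound added for 30 min at RT, then streptavidin donor/nickel chelate acceptor beads (10 ug/mL) for 30 min.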
Active calls of the source: *; [ ] = another dose, or the depositor's remark. Only some compounds are listed: those with a hit (about 12% of all), similar ones and a draw of the others. The call rests on the fitted dose curve; in most records, active means well fitted curve in the direction sought with a large enough effect; inconclusive means small, poorly fitted or top-dose-only effect, or another doubt; inactive means no such curve, though single readings can be large; an effect the other way counts as inactive or inconclusive. Potency means the concentration at half of the fitted maximal effect.

Results for COc1ccc(-c2csc(NC(=O)CSc3n[nH]c(N)n3)n2)cc1 ?
JMJD2A Tudor: 10µM*; G9a block: 8.9µM*; Sfp inh: -20%; BAZ2B inh: -8%; HP1b binding inh: 79µM*

What do the screens show for `c1ccc(-c2ccccc2OCCCN2CCCCC2)cc1`?
JMJD2A Tudor: 7.9µM*; G9a block: 8.9µM*; Sfp inh: -35%; BAZ2B inh: inconclusive; HP1b binding inh: -20%

Results for Cc1ccc(C#N)c(=O)n1CC(=O)Nc1ccccc1C(F)(F)F ?
JMJD2A Tudor: -11%; G9a block: 5%[59 µM]; BAZ2B inh: 7%; HP1b binding inh: 13%

What do the screens show for `O=C(N/N=C/c1cccnc1)C(O)(c1ccccc1)c1ccccc1`?
JMJD2A Tudor: -4%; G9a block: 2%[59 µM]; Sfp inh: 24%; BAZ2B inh: -2%; HP1b binding inh: 11%

How did O=C1C(CN2CCCC2)CCCC1CN1CCCC1 (centres undefined) do in these assays?
JMJD2A Tudor: -8%; HP1b binding inh: 50%

What do the screens show for `COc1ccc2nc(SCC(=O)C(C)(C)C)[nH]c2c1`?
JMJD2A Tudor: -15%; G9a block: 56µM*; Sfp inh: 40µM*; BAZ2B inh: -11%; HP1b binding inh: 19%

Results for Cc1ccc(N2C(=O)CS(=O)(=O)C23C(=O)Nc2ccccc23)cc1C (centres undefined) ?
JMJD2A Tudor: -11%; G9a block: 16µM*; BAZ2B inh: 8%[57.1 µM]; HP1b binding inh: 21%

Results for Nc1nnc(CC(=O)N/N=C/c2cccc([N+](=O)[O-])c2)s1 ?
JMJD2A Tudor: -12%; G9a block: 38%[12.7 µM]; Sfp inh: 50µM*; BAZ2B inh: -32%; HP1b binding inh: 27%

Results for COc1ccccc1NC(=S)NC(=O)CCc1ccccc1 ?
JMJD2A Tudor: 5%; G9a block: -20%; Sfp inh: 3%; BAZ2B inh: -18%; HP1b binding inh: 44%

What do the screens show for `Fc1ccc(CN2CCSCC2)cc1F`?
JMJD2A Tudor: 4µM*; G9a block: 32µM*; Sfp inh: -17%; BAZ2B inh: inconclusive; HP1b binding inh: inconclusive

What do the screens show for `CCN(CC)CCOCCOc1ccccc1F`?
JMJD2A Tudor: -17%; G9a block: -6%; Sfp inh: -11%; BAZ2B inh: inconclusive; HP1b binding inh: 15%

Results for CC(C)C1CC(CCNCc2ccc(N(C)C)cc2)(c2ccccc2)CCO1 (centres undefined) ?
JMJD2A Tudor: 32µM*; G9a block: 35µM*; Sfp inh: 4%; BAZ2B inh: 25µM*; HP1b binding inh: inconclusive

Results for CCC/C=C1/CCCOC(C(=O)NCc2ccc(S(C)(=O)=O)cc2)(C(F)(F)F)C1 (centres undefined) ?
JMJD2A Tudor: -4%; Sfp inh: -6%; HP1b binding inh: 36%

Results for Fc1ccc(CNc2ccccn2)cc1 ?
JMJD2A Tudor: 9%; Sfp inh: -1%; BAZ2B inh: 5%; HP1b binding inh: 33%

What do the screens show for `O=c1[nH]c2ccccc2nc1Cc1ccc([N+](=O)[O-])cc1`?
JMJD2A Tudor: -4%; G9a block: 50µM*; Sfp inh: 9%; BAZ2B inh: -1%; HP1b binding inh: 29%

How did Cc1ccc(CC(=O)Nc2ccc(C(=O)N3CCOCC3)cc2)cc1 do in these assays?
JMJD2A Tudor: -1%; G9a block: 18µM*; Sfp inh: -8%; BAZ2B inh: -19%; HP1b binding inh: 11%

How did O=C(O)c1cc2ccccc2c(Cc2cc3ccccc3c(C(=O)O)c2O)c1O (tested in a mixture with another compound) do in these assays?
G9a block: inconclusive; Sfp inh: 15%

How did Cc1ccc([N+](=O)[O-])cc1-c1[nH]c(-c2ccc(O)c(O)c2)nc1-c1ccccc1 do in these assays?
JMJD2A Tudor: 40µM*; G9a block: inconclusive; Sfp inh: 2%; BAZ2B inh: 28µM*; HP1b binding inh: -43%

Results for NC(=O)C[C@@H]1N[C@]2(C(=O)Nc3ccccc32)[C@@H]2C(=O)N(c3cc(C(F)(F)F)ccc3Cl)C(=O)[C@H]12 ?
JMJD2A Tudor: -19%; G9a block: 50µM*; Sfp inh: 14%; BAZ2B inh: -2%; HP1b binding inh: 33%

Results for CCCc1nc2ccccc2c(=O)n1NC(=O)c1c(O)c2ccccc2n(C)c1=O ?
JMJD2A Tudor: -8%; G9a block: 6%; Sfp inh: -1%; BAZ2B inh: -33%; HP1b binding inh: 16%

Results for COc1cccc(C(=O)/C=C2\Sc3ccccc3N2C)c1 ?
JMJD2A Tudor: 82%; G9a block: 54%; Sfp inh: -11%; BAZ2B inh: 57%; HP1b binding inh: 163%

How did CC[n+]1c(/C=C2/C=C(C)CC(C)(C)C2)sc2ccc(OC)cc21 do in these assays?
JMJD2A Tudor: 50µM*; G9a block: -37%[12.7 µM]; Sfp inh: 14µM*; BAZ2B inh: 56µM*; HP1b binding inh: 20µM*

How did COC(=O)C1=C(C(=O)OC)[C@@H]2N(C)c3ccc(OC)cc3[C@@]23C[C@@H](C(=O)OC)N(S(=O)(=O)c2ccc(C)cc2)C3=N1 do in these assays?
Sfp inh: 6%

What do the screens show for `CCOC(=O)C1CCN(C(=O)c2n[nH]c(=O)c3ccccc23)CC1`?
JMJD2A Tudor: 2%; G9a block: 4%[59 µM]; Sfp inh: 15%; BAZ2B inh: 1%; HP1b binding inh: 12%

What do the screens show for `CCCCn1c(SCC(N)=O)nc2ccc(N3CCOCC3)cc2c1=O`?
JMJD2A Tudor: -21%; G9a block: inconclusive; Sfp inh: inconclusive; BAZ2B inh: -5%; HP1b binding inh: 54%

Results for CCOC(=O)c1nn(-c2ccc3ccccc3c2)cc1O ?
JMJD2A Tudor: -14%; G9a block: -3%; Sfp inh: 1%; BAZ2B inh: -11%; HP1b binding inh: 27%

How did CCN(CC)CCN1C(=O)c2ccccc2NC1c1ccc(OC)c(COc2ccc(NC(C)=O)cc2)c1 (centres undefined) do in these assays?
JMJD2A Tudor: -25%[57.1 µM]; HP1b binding inh: 21%[57 µM]

Results for Cc1cc(C2N=C(N)Nc3nc4ccccc4n32)c(C)n1-c1ccccc1Cl (centres undefined) ?
JMJD2A Tudor: inconclusive; G9a block: inconclusive; Sfp inh: 2.8µM*; BAZ2B inh: inconclusive; HP1b binding inh: -6%

What do the screens show for `CC(C)c1ccc(NC(=S)NCc2ccc3c(c2)OCO3)cc1`?
JMJD2A Tudor: -35%; G9a block: -43%; Sfp inh: 4%; BAZ2B inh: -37%; HP1b binding inh: -17%

From PubChem BioAssay
